Assay results reported in PubChem BioAssay (Tox21).
Results filed as inconclusive are left out. A number with no mark means an inactive call. Activity calls are given as the source filed them. Calls follow the shape of the full dose curve. Non-standard residues stand in square brackets, D forms with d. Residues, ends and D or L forms follow the SMILES beside them. *: point of attachment. Sta = CC(C)C[C@H](N)[C@@H](O)CC(=O)O; Isovaleryl = CC(C)CC(=O)*

Test: qHTS assay to identify small molecule agonists or antagonists of the thyroid stimulating hormone receptor (TSHR) signaling pathway - wild type cell line counter screen (AID 1259384)
Conditions: HEK293 wild type, cAMP HTRF counter-screen, stronger effect = higher value; series mostly up to 92.4 µM
From the text: U.S. Tox21 Program National Center for Advancing Translational Sciences [NCATS] NIH Chemical Genomics Center [NCGC] U.S. Environmental Protection Agency [EPA] National Institutes of Environmental Health Sciences [NIEHS] National Toxicology Program [NTP] U.S. Food and Drug Administration [FDA] Tox21 Assay Overview: TSHR is the receptor for thyrotropin (thyroid stimulating hormone or TSH), a member of the glycoprotein hormone family. TSH is released by the anterior pituitary gland and is the main regulator of thyroid gland growth and development. Upon binding circulating thyrotropin, a G-protein signal cascade activates adenylyl cyclase and […] cAMP concentration is increased. cAMP is a key second messenger involved extensively in cellular signal transduction pathways associated with the majority of G-protein coupled receptors (GPCRs). The activation of these GPCRs by neurotransmitters, lipids, nucleotides, peptides and hormones results in the activation or the inhibition of plasma membrane-bound adenylate cyclase through heterotrimeric G-proteins. A cell-based TSHR-Hek293 assay can be used to identify TSHR agonists. To eliminate the false positive compounds identified from screening a cell-based TSHR-Hek293 cell line, cAMP assay in a wild type Hek293 cells was used as a counter screening.
Tox21 Assay Protocol Summary: Hek293 cells (wild type) were dispensed at 800 cells/4 uL/well in 1536-well white plates using a Multidrop dispenser. After the assay plates were incubated at a 37 C/5% CO2 incubator for 18 hrs, 23 nL of compounds dissolved in DMSO, positive controls or DMSO only was transferred to the assay plate by a pin tool, followed by 1 ul medium containing Ro20-1724. After 30 min of incubation at room temperature, 2.5 ul/well of cAMP-d2 and 2.5 ul/well of anti-cAMP-cryptate were added respectively into the assay plates using a Flying Reagent Dispenser. The plates were incubated at room temperature for 1 hr. The fluorescence intensity in the plates was measured using an Envision plate reader. Each test compound was measured at 15 concentrations and in triplicates.
% is scaled to controls: 0 for no effect and ±100 for the full control effect.

**Q.** Which outcome does the source give for Cc1nc2ccc(Cl)cc2[nH]1 here?
**A.** Its outcome is “inactive”.

**Q.** Which outcome does the source give for CCCCN(CCCC)CCCCCCN(CCCC)CCCC here?
**A.** The outcome was “inactive”.

**Q.** For CC(C)(C)OC(=O)c1ccccc1C(=O)O, which outcome is on record?
**A.** Its outcome is “inactive”.

**Q.** With CCOC(=O)CC as the compound, how does the outcome read?
**A.** Its outcome is “inactive”.

**Q.** For CNCCc1ccccn1, which outcome is on record?
**A.** The outcome was “inactive”.

**Q.** Which outcome does the source give for c1coc(Cn2cccc2)c1 here?
**A.** Its outcome is “inactive”.

**Q.** With Cc1ccc(NC(N)=O)cc1 as the compound, how does the outcome read?
**A.** Its outcome is “inactive”.

**Q.** Which outcome does the source give for O=Cc1ccccc1S(=O)(=O)O here?
**A.** The outcome was “inactive”.

**Q.** For CCN(CC)CC, which outcome is on record?
**A.** The outcome was “inactive”.

**Q.** With CC(C)(C)NCC(O)COc1cccc2c1CCC(=O)N2 (stereo not given) as the compound, how does the outcome read?
**A.** The outcome was “inactive”.

**Q.** Which outcome does the source give for O=C1CC2(CCCC2)CC(=O)N1CCNCC1COc2ccccc2O1 (stereo not given) here?
**A.** Its outcome is “inactive”.

**Q.** For CC(C)CC(=O)N[C@H](C(=O)N[C@H](C(=O)N[C@@H](CC(C)C)[C@@H](O)CC(=O)N[C@@H](C)C(=O)N[C@@H](CC(C)C)[C@@H](O)CC(=O)O)C(C)C)C(C)C (Isovaleryl-VV[Sta]A[Sta]-OH), which outcome is on record?
**A.** Its outcome is “inactive”.

**Q.** With Cc1cccc(N)n1 as the compound, how does the outcome read?
**A.** The outcome was “inactive”.

**Q.** For CCCC(=O)C(CC)Sc1ccoc1C (stereo not given), which outcome is on record?
**A.** The outcome was “inactive”.

**Q.** Which outcome does the source give for Cc1cc(C)c(N)c(Cl)c1 here?
**A.** Its outcome is “inactive”.

**Q.** For C=C(C)C(=O)OCCCC, which outcome is on record?
**A.** The outcome was “inactive”.

**Q.** With C=CCCCCCCCCCCCCCC as the compound, how does the cAMP activity change read?
**A.** Its cAMP activity change is 3.16% [at 18.9 µM].

**Q.** With CCCCCCCCCCCCCCBr as the compound, how does the outcome read?
**A.** Its outcome is “inactive”.

**Q.** Which outcome does the source give for COC(=O)c1ccc(NC(C)=O)cc1OC here?
**A.** Its outcome is “inactive”.

**Q.** Which outcome does the source give for CC(=O)Oc1ccc(C(C)=O)cc1 here?
**A.** Its outcome is “inactive”.

**Q.** With Cc1cc(=O)oc2cc(O[C@@H]3SC[C@@H](O)[C@H](O)[C@H]3O)ccc12 as the compound, how does the outcome read?
**A.** Its outcome is “inactive”.

**Q.** With COc1ccc2cc(CCC(C)=O)ccc2c1 as the compound, how does the outcome read?
**A.** The outcome was “inactive”.

**Q.** For CCc1ncc(C)[nH]1, which outcome is on record?
**A.** The outcome was “inactive”.

**Q.** For COCCCOc1cc(C[C@@H](C[C@H](N)[C@@H](O)C[C@H](C(=O)NCC(C)(C)C(N)=O)C(C)C)C(C)C)ccc1OC, which outcome is on record?
**A.** Its outcome is “inactive”.

**Q.** With CC(C)(O)c1ccc(C(C)(C)O)cc1 as the compound, how does the outcome read?
**A.** The outcome was “inactive”.

**Q.** With N=C(N)S(=O)O as the compound, how does the outcome read?
**A.** Its outcome is “inactive”.

**Q.** With O=S(=O)(O)c1cc(I)c(O)c2ncccc12 as the compound, how does the outcome read?
**A.** Its outcome is “inactive”.

**Q.** With CC/C=C/CCCCCCCCCCOC(C)=O as the compound, how does the outcome read?
**A.** Its outcome is “inactive”.

**Q.** For CC(=O)c1ccc(O)c(C(N)=O)c1, which outcome is on record?
**A.** Its outcome is “inactive”.

**Q.** For NC[C@H]1O[C@H](O[C@H]2[C@H](O)[C@@H](O[C@H]3O[C@H](CO)[C@@H](O)[C@H](N)[C@H]3O)[C@H](N)C[C@@H]2N)[C@H](N)[C@@H](O)[C@@H]1O, which cAMP activity change is on record?
**A.** Its cAMP activity change is 2.25% [at 18.9 µM].

**Q.** With CC(=O)SC[C@@H](C)C(=O)N1CCC[C@H]1C(=O)N[C@@H](Cc1ccccc1)C(=O)O as the compound, how does the outcome read?
**A.** The outcome was “inactive”.

**Q.** Which outcome does the source give for CCCCCCCCCCCC(C)=O here?
**A.** The outcome was “inactive”.

**Q.** With CCC(C)c1nccnc1OC (stereo not given) as the compound, how does the outcome read?
**A.** The outcome was “inactive”.

**Q.** Which outcome does the source give for CC(C)(C)c1ccc(C(=O)CCCCl)cc1 here?
**A.** The outcome was “inactive”.

**Q.** For NC(=O)CC[C@@H](N)C(=O)O, which outcome is on record?
**A.** Its outcome is “inactive”.

**Q.** With CCCCCCCCS(=O)(=O)O as the compound, how does the outcome read?
**A.** Its outcome is “inactive”.

**Q.** For O=c1c(O)c(O)c1=O, which outcome is on record?
**A.** The outcome was “inactive”.

**Q.** Which outcome does the source give for CC(O)CCCCn1c(=O)c2c(ncn2C)n(C)c1=O (stereo not given) here?
**A.** The outcome was “inactive”.

**Q.** With C[C@@H]1NC(=O)[C@@H](N)CNC(=O)[C@H](C2CCNC(N)=N2)NC(=O)/C(=C/NC(N)=O)NC(=O)[C@H](CNC(=O)C[C@@H](N)CCCN)NC1=O (stereo not given in full) as the compound, how does the cAMP activity change read?
**A.** Its cAMP activity change is -0.133% [at 0.349 µM].

**Q.** For CCCC(C)C(O)CC (stereo not given), which outcome is on record?
**A.** Its outcome is “inactive”.
